# Values without a mark were called inactive.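 Rule for the calls: active = combined score above 50, rising as EC50 falls below 10 µM and growth at top dose drops; inactive = the rest.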 Peptide text beside a SMILES is read from it. * marks the point of attachment. Cbz = O=C(OCc1ccccc1)*
# Test system: YE3959
# Assay: growth inhibition of S. cerevisiae strain panel, profiling panel, 26S proteasome disassembly project, secondary panel, OD600 (AID 2125)
# Settings: growth OD600, 6-8 h, at 100 µM, stronger effect = lower value
row,SMILES,percent response (growth) [%]
1,CC(C)C[C@@H](C=O)NC(=O)[C@H](CC(C)C)NC(=O)[C@H](CC(C)C)NC(=O)OCc1ccccc1 (Cbz-Leu-Leu-Leu-aldehyde),52.8
2,CC(=O)N1C(=O)C(=C2C=C(C)OC(C)=C2)c2ccccc21,60.8
